In publication PMC11062922 (Nature Chemical Biology, 2023):
Read-outs that look alike come from different tables or passages of the source.

Key:
Set-up in all cases: species or system human, MV4-11 + K-562 + COLO205 + SK-N-BE2 + OVCAR-8
[1] = test system: CDK4; details: read-out: apparent Kd, n = 1
[2] = test system: CDK7; details: read-out: apparent Kd; compound concentrations:100 nM and 1000 nM (sheet 'Samples'); n = 1
[3] = test system: MAPK8; details: read-out: apparent Kd, n = 1
[4] = test system: NUAK1; details: read-out: apparent Kd, n = 1
[5] = test system: STK10; details: read-out: apparent Kd, n = 1
[6] = test system: ERBB3; details: read-out: apparent Kd, compound concentrations: 100 nM and 1000 nM (sheet 'Samples'), n = 1
[7] = test system: LIMK1; details: read-out: apparent Kd, n = 1
[8] = test system: NQO1; details: read-out: apparent Kd, n = 1
[9] = test system: PIM2; details: read-out: apparent Kd; compound concentrations:100 nM and 1000 nM (sheet 'Samples'); n = 1
[10] = test system: SIK3; details: read-out: apparent Kd; compound concentrations: 100 nM and 1000 nM (sheet 'Samples'), CATDS: 1.4935731096458E-2; n = 1
[11] = test system: AURKA; details: read-out: apparent Kd, n = 1
[12] = test system: SYK; details: read-out: apparent Kd; compound concentrations:100 nM and 1000 nM (sheet 'Samples'); n = 1
[13] = test system: ADCK3; details: read-out: apparent Kd, compound concentrations: 100 nM and 1000 nM (sheet 'Samples'), n = 1
[14] = test system: ACVR2B; details: read-out: apparent Kd; compound concentrations: 100 nM and 1000 nM (sheet 'Samples'), CATDS: 2.76899291361602E-2; n = 1
[15] = test system: EPHB3; details: read-out: apparent Kd; compound concentrations: 100 nM and 1000 nM (sheet 'Samples'), CATDS: 6.3203902610818402E-2; n = 1
[16] = test system: PIK3CD; details: read-out: apparent Kd, compound concentrations: 100 nM and 1000 nM (sheet 'Samples'), n = 1
[17] = test system: BMPR1A; details: read-out: apparent Kd; compound concentrations: 100 nM and 1000 nM (sheet 'Samples'), CATDS: 4.5522705937236799E-2; n = 1
[18] = compound concentrations:100 nM and 1000 nM (sheet 'Samples')

With `N#Cc1cccc(Nc2nccc(-c3cnn4ncccc34)n2)c1` [GW778894X] as the compound, how does the potency estimated from few doses [1, 18] read?
Its potency estimated from few doses is 1830 nM.

And the potency estimated from few doses [2]?
The potency estimated from few doses was 373 nM.

What about the potency estimated from few doses [3, 18] of the same compound?
The potency estimated from few doses was 1330 nM.

And the potency estimated from few doses [4, 18]?
Its potency estimated from few doses is 792 nM.

How did the potency estimated from few doses [5, 18] turn out when `COc1cc2ncn(-c3cc(OCc4cccs4)c(C(N)=O)s3)c2cc1OC` [GSK312948A] was run?
Its potency estimated from few doses is 109 nM.

`COc1cc2nccc(Nc3ccc(Oc4ccccc4)cc3)c2cc1OC.Cl` [GI261656A] was tested. Which potency estimated from few doses ([6]; CATDS: 4.9978680002658399E-2) did it give?
Its potency estimated from few doses is 623 nM.

Which potency estimated from few doses ([7]; compound concentrations: 100 nM and 1000 nM (sheet 'Samples'), CATDS: 3.4604855317968697E-2) does the source give for `CC(C)c1nc(-c2cccc(NS(=O)(=O)c3c(F)cccc3F)c2F)c(-c2ccnc(Nc3ccc(N4CCOCC4)nc3)n2)s1` [GSK2008607A] here?
Its potency estimated from few doses is 358 nM.

How did the potency estimated from few doses [3, 18] turn out when `Fc1ccc(-c2c(-c3ccncc3)[nH]c3nccnc23)cc1` [RO1155697-000] was run?
Its potency estimated from few doses is 1790 nM.

What about the potency estimated from few doses [8, 18] of the same compound?
Its potency estimated from few doses is 1590 nM.

And the potency estimated from few doses [9]?
Its potency estimated from few doses is 1070 nM.

`N#Cc1cnc2cc(-c3cnc(CNCCN4CCOCC4)s3)ccc2c1Nc1ccc(Oc2ccccc2)cc1` [GW664114X] was tested. Which potency estimated from few doses ([6]; CATDS: 9.1270292154097404E-2) did it give?
Its potency estimated from few doses is 245 nM.

`CC(=O)N1CCN(c2ccc(Nc3nccc(-c4sc(C(C)C)nc4-c4cccc(NS(=O)(=O)c5cccc(Cl)c5)c4)n3)cn2)CC1` [GSK1660437A] was tested. Which potency estimated from few doses ([7]; compound concentrations: 100 nM and 1000 nM (sheet 'Samples'), CATDS: 8.9017548853229503E-2) did it give?
The potency estimated from few doses was 288 nM.

For `CC(C)c1nc(-c2cccc(NS(=O)(=O)c3c(F)cccc3F)c2)c(-c2ccnc(Nc3ccc(N4CCOCC4)nc3)n2)s1.Cl` [GSK1723980B], which potency estimated from few doses ([1]; compound concentrations: 100 nM and 1000 nM (sheet 'Samples'), CATDS: 1.44710084593789E-2) is on record?
The potency estimated from few doses was 1810 nM.

What about the potency estimated from few doses ([7]; compound concentrations: 100 nM and 1000 nM (sheet 'Samples'), CATDS: 8.5923205073472897E-2) of the same compound?
Its potency estimated from few doses is 36.9 nM.

And the potency estimated from few doses [10]?
The potency estimated from few doses was 1520 nM.

With `COc1cc2ncn(-c3cc(OCc4ccncc4)c(C(N)=O)s3)c2cc1OC` [GSK336313A] as the compound, how does the potency estimated from few doses [8, 18] read?
The potency estimated from few doses was 1230 nM.

What about the potency estimated from few doses [5, 18] of the same compound?
The potency estimated from few doses was 1930 nM.

With `CNC(=O)c1ccccc1Nc1nc(Nc2cccc(CS(C)(=O)=O)c2)ncc1C.O=CO` [GSK1520489A] as the compound, how does the potency estimated from few doses ([11]; compound concentrations: 100 nM and 1000 nM (sheet 'Samples'), CATDS: 6.1882254370992797E-2) read?
The potency estimated from few doses was 16.9 nM.

And the potency estimated from few doses ([3]; compound concentrations: 100 nM and 1000 nM (sheet 'Samples'), CATDS: 1.2501380881005299E-2)?
The potency estimated from few doses was 517 nM.

What about the potency estimated from few doses ([4]; compound concentrations: 100 nM and 1000 nM (sheet 'Samples'), CATDS: 1.6678428283329098E-2) of the same compound?
Its potency estimated from few doses is 217 nM.

And the potency estimated from few doses ([5]; compound concentrations: 100 nM and 1000 nM (sheet 'Samples'), CATDS: 2.4296695352096099E-2)?
The potency estimated from few doses was 88.5 nM.

Which potency estimated from few doses [7, 18] does the source give for `CC(C)c1nc(-c2ccc(F)c(NS(=O)(=O)c3c(F)cccc3F)c2)c(-c2ccnc(Nc3ccc(N4CCOCC4)nc3)n2)s1` [GSK1804250A] here?
The potency estimated from few doses was 125 nM.

`Nc1nc(N)c2nc(-c3ccccc3)[nH]c2n1` [SKF-12778] was tested. Which potency estimated from few doses [11, 18] did it give?
The potency estimated from few doses was 1110 nM.

What about the potency estimated from few doses [12] of the same compound?
Its potency estimated from few doses is 1850 nM.

Which potency estimated from few doses ([13]; CATDS: 3.3548638845590201E-2) does the source give for `CC(=O)N1CCN(c2ccc(Nc3nccc(-c4sc(C(C)C)nc4-c4cccc(NS(=O)(=O)c5ccccc5)c4)n3)cn2)CC1` [GSK1645872A] here?
The potency estimated from few doses was 570 nM.

What about the potency estimated from few doses ([1]; compound concentrations: 100 nM and 1000 nM (sheet 'Samples'), CATDS: 2.3530905499939799E-2) of the same compound?
The potency estimated from few doses was 1530 nM.

What about the potency estimated from few doses ([7]; compound concentrations: 100 nM and 1000 nM (sheet 'Samples'), CATDS: 9.09760903229518E-2) of the same compound?
The potency estimated from few doses was 111 nM.

`CS(=O)(=O)c1ccc(-c2cnc(N)c(C(=O)Nc3ccccc3)n2)cc1` [VE-821] was tested. Which potency estimated from few doses ([13]; CATDS: 0.149033723356022) did it give?
Its potency estimated from few doses is 1370 nM.

For `Cc1ccc(O)cc1Nc1ccnc2ccc(C(C)(C)C)cc12` [GW856805X], which potency estimated from few doses [14] is on record?
The potency estimated from few doses was 1250 nM.

What about the potency estimated from few doses [15] of the same compound?
The potency estimated from few doses was 31.7 nM.

Which potency estimated from few doses [2] does the source give for `Cl.Cn1c(=O)c(Cc2ccc(F)cc2F)cc2cnc(NC3CCOCC3)nc21` [RO3308757-001] here?
The potency estimated from few doses was 331 nM.

Which potency estimated from few doses ([13]; CATDS: 0.21536092464867401) does the source give for `CN1CCN(c2ccc(Nc3nc(N)c(C(=O)c4ccc5c(c4)OCCO5)s3)cc2)CC1` [RO0505124-000] here?
Its potency estimated from few doses is 935 nM.

How did the potency estimated from few doses ([16]; CATDS: 0.457718684353002) turn out when `Cn1cc(-c2ccc3c(c2)CCN3C(=O)Cc2cc(F)cc(C(F)(F)F)c2)c2c(N)ncnc21` [GSK2635225A] was run?
Its potency estimated from few doses is 139 nM.

How did the potency estimated from few doses [17] turn out when `Cc1cc(O)cc(C)c1/C=C/c1cncc(-c2nn[nH]n2)c1.Cl` [GW441806A] was run?
Its potency estimated from few doses is 1370 nM.

What about the potency estimated from few doses ([6]; CATDS: 9.8413353572783496E-2) of the same compound?
Its potency estimated from few doses is 174 nM.

And the potency estimated from few doses ([5]; compound concentrations: 100 nM and 1000 nM (sheet 'Samples'), CATDS: 4.0928454430712802E-2)?
Its potency estimated from few doses is 2050 nM.

With `COc1cc2ncn(-c3cc(O[C@H](C)c4ccccc4Cl)c(C(N)=O)s3)c2cc1OC` [GSK237701A] as the compound, how does the potency estimated from few doses [5, 18] read?
Its potency estimated from few doses is 574 nM.

Which potency estimated from few doses ([8]; compound concentrations: 100 nM and 1000 nM (sheet 'Samples'), CATDS: 0.15295412535869199) does the source give for `COc1ccc(Nc2nccc(N3CCC(NC(=O)Nc4cccc(OC)c4)C3)n2)cc1` (stereo not shown) [GSK1379742A] here?
Its potency estimated from few doses is 1120 nM.

Which potency estimated from few doses ([8]; compound concentrations: 100 nM and 1000 nM (sheet 'Samples'), CATDS: 0.13363559113377599) does the source give for `CS(=O)(=O)c1ccc(-c2nc3n(c2-c2ccncc2)CCC3)cc1` [SKF-105942] here?
The potency estimated from few doses was 1480 nM.

What about the potency estimated from few doses ([16]; CATDS: 0.51073942178012399) of the same compound?
Its potency estimated from few doses is 141 nM.
